# Screening results as filed in PubChem.
# 3T3 cytotox = NIH 3T3 cell cytotoxicity; Potency, µM (top dose mostly 96.7 µM), without a hit: top-dose activity change, negative = cytotoxicity, actives largely listed as inhibitors; 94,000 tested, 4.3% active; NIH 3T3 viability, CellTiter-Glo ATP luminescence, 48-72 h; note: % is set by controls: 0 for no effect and ±100 for the full control effect; nearly all actives have a fitted effect of over 55% in size
#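 Cytotoxicity is measured as loss of cellular ATP: NIH 3T3 cells (400/well) are exposed to compound for 48 or 72 hr at 37 °C, then CellTiter-Glo luminescence is imaged after 10 min at room temperature.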
# SNCA viab count = reduces viability of HEK-293 SNCA reporter cells | HEK-293-SNCA-luc viability, GF-AFC fluorescence, 24 h | Potency, µM (series often up to 57.1 µM), without a hit: at the highest dose activity change, negative = cytotoxicity, actives largely listed as cytotoxic | 150,000 tested, 0.12% active;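 note: 0% = DMSO-treated cells and -100% = medium-only wells without cells; nearly all actives have a fitted effect of over 30% in size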
#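 Cytotoxicity counterscreen: after 24 h compound treatment of genome-edited SNCA-luciferase HEK-293 cells, live-cell protease substrate GF-AFC read by fluorescence after 30 min; activity scaled between DMSO (0%) and medium-only (-100%), curves Hill-fitted.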
# NPR1 antag = human Npr1 receptor antagonism. 76,000 tested, 1.6% active. Potency, µM (series often up to 46.3 µM), inactives show at the highest dose activity change, negative = inhibition, usual class: inhibitors. HEK293 hNpr1 GloSensor cGMP, ANP-stimulated luminescence; calls by dose curve; note: % is set by controls: 0 for no effect and ±100 for the full control effect; nearly all actives have a fitted effect of over 60% in size
#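 Compound pre-incubated 30 min at room temperature on GloSensor-loaded HEK293 cells stably carrying hNpr1 and the pGS-40F cGMP biosensor. Stimulation uses hNppA at 0.1 nM final; luminescence is taken at baseline and 20 min post-agonist.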
# SNCA expr inh = SNCA gene expression inhibition | HEK-293 SNCA-luciferase knock-in, luminescence, 24 h | Potency, µM (doses to about 57.2 µM), without a hit: at the highest dose activity change, negative = inhibition, most hits filed as inhibitors | 140,000 tested, 0.17% active | AID 1671194;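 note: plate controls were DMSO cells for no effect and cell-free wells for full effect; nearly all actives have a fitted effect of over 45% in size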
# HEK cytotox = kills HEK 293 cells. 94,000 tested, 6.6% active. AID 1345083. HEK 293 viability, ATP luminescence (CellTiter-Glo), 48-72 h. Potency, µM (top dose mostly 115 µM), without a hit: at the highest dose activity change, negative = cytotoxicity, hits mostly inhibitors; note: % is set by controls: 0 for no effect and ±100 for the full control effect; nearly all actives have a fitted effect of over 60% in size
#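 HEK 293 cells seeded at 250 cells/well were exposed to compound for 48 or 72 hr at 37 degree Celsius. Viability taken as ATP content by CellTiter-Glo luminescence.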
# FLuc inh = blocks purified firefly luciferase enzyme activity | P08659 | purified P. pyralis luciferase, luminescence, biochemical | Potency, µM (titrated, usually from 115 µM), usual class: inhibitors | 76,000 tested, 2.5% active | AID 1347043; note: % is set by controls: 0 for no effect and ±100 for the full control effect; nearly all actives have a fitted effect of over 65% in size
# Target sequence (P08659 whole entry, looked up): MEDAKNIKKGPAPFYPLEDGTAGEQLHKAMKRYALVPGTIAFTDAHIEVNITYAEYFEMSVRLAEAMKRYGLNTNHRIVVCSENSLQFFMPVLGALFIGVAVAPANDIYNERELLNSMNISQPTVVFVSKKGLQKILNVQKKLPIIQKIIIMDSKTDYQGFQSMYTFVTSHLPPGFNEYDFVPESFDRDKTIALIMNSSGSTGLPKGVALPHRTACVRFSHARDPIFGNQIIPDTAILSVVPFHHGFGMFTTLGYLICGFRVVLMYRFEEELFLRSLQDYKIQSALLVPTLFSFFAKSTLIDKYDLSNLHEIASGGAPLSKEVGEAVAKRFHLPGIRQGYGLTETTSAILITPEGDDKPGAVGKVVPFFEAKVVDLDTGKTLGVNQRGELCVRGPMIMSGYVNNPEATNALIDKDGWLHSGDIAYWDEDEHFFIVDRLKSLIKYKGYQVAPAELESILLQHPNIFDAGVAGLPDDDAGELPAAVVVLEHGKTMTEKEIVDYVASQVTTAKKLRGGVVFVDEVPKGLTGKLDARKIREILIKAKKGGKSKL
#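 FLuc 10nM, D-luciferin 10uM, ATP 10uM, Mg acetate 10mM, Tris acetate pH 7.5, Tween/BSA; cpd qHTS; enzyme added last; CCD luminescence.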
# NPR1 antag cnf = confirmation of human Npr1 natriuretic peptide receptor antagonists; 1,400 tested, 76% active; Potency, µM (top dose mostly 57.6 µM), for the others: top-dose activity change, negative = inhibition, usual class: inhibitors; shares compounds with NPR1 antag; HEK293 hNpr1 cGMP GloSensor luminescence, ANP-stimulated; AID 1347044; calls by dose curve; note: nearly all actives have a fitted effect of over 70% in size
# Npr2 selectivity = selectivity test of Npr1 antagonists against human Npr2; shares compounds with NPR1 antag; HEK293 hNpr2 GloSensor cGMP luminescence, CNP-stimulated; Potency, µM (highest dose often 57.6 µM), for the others: at the top dose activity change, negative = inhibition, most hits filed as inhibitors; 1,400 tested, 67% active; AID 1347046; calls by dose curve; note: nearly all actives have a fitted effect of over 70% in size
# FLuc counter = inhibits firefly luciferase, false Npr1 antagonist flag | shares compounds with NPR1 antag | purified FLuc enzyme, luminescence, Km substrate | Potency, µM (top dose mostly 57.6 µM), for inactives: at the top dose activity change, negative = inhibition, actives largely listed as inhibitors | 1,400 tested, 0.7% active; note: 0% is about no effect
# GloSensor cGMP = reduces cGMP signal in GloSensor control cells | shares compounds with NPR1 antag | HEK293 GloSensor cGMP, SNP-stimulated, luminescence | Potency, µM (series often up to 57.6 µM), for inactives: at the top dose activity change, negative = inhibition, actives largely listed as inhibitors | 1,400 tested, 69% active | AID 1347051; calls by dose curve; note: % is set by controls: 0 for no effect and ±100 for the full control effect; nearly all actives have a fitted effect of over 70% in size
# * hit, by the source's call; i = inactive; ? = inconclusive; . = no result shown; [ ] = another dose, or the depositor's remark. Compounds with a hit are over-represented: about 7.2% of the library has one in this group of screens. Unless noted, calls come from the whole dose curve; as a rule, active = well fitted curve in the direction sought with a large enough effect; inconclusive = small, poorly fitted or top-dose-only effect, or another doubt; inactive = no such curve, though single readings can be large; an effect the other way counts as inactive or inconclusive. Potency is the fitted concentration of half-maximal effect.
SMILES,3T3 cytotox,SNCA viab count,NPR1 antag,SNCA expr inh,HEK cytotox,FLuc inh,NPR1 antag cnf,Npr2 selectivity,FLuc counter,GloSensor cGMP
CCc1ccccc1NC(=O)COc1ccc(NC(=O)C2CC2)cn1,2%,4%,-1%,-12%,-6%,i,.,.,.,.
COc1ccc(CN2CCC3(CC2)CC(=O)c2ccccc2O3)cc1,-22%[138 µM],5%[87.6 µM],-1%[70.6 µM],?,-24%[172 µM],i,.,.,.,.
CCn1nccc1C(=O)N1C[C@@H](Oc2ccccc2)C[C@@H]1C(=O)NC,i,-6%,5%,-9%,4%,i,.,.,.,.
CC1(COc2cccnc2)COc2ccc(C(=O)N3CCN(c4ccccn4)CC3)cc2N1 (configuration not stated),?,-15%,6.3µM*,?,?,i,6.9µM*,7.7µM*,2%,5.4µM*
COc1ccc(S(=O)(=O)N2CCc3c(C(=O)NCc4cccc(F)c4)cccc32)cc1,-25%,-6%,?,0%,?,i,?,?,-13%,?
CN(Cc1ccc(F)cc1)c1ccc2ncc(Nc3ccnc(N4CCOCC4)c3)n2n1,?,-18%[87.6 µM],10µM*,?,?,i,25µM*,16µM*,-3%[86.2 µM],18µM*
COc1ccc(Nc2ccnc(N3CCC(NC(=O)c4ccc(C)cc4)CC3)n2)cc1,-30%,-14%[12.5 µM],.,0%,?,.,.,.,.,.
O=C(N1CCOCC1)N1C2CCC1CN(c1ccc(C(F)(F)F)cc1)C2,14µM*,-9%,.,-21%,?,.,22µM*,22µM*,5%,19µM*
O=C(c1cc(-c2ccccc2F)cc2c1OCCN2Cc1cccnc1)N1CCC1,?,-15%[87.6 µM],?,-2%[87.6 µM],?,i,?,?,1%[86.2 µM],-11%[86.2 µM]
O=C(c1cc(F)cc(F)c1)N1CCC(Cc2nc(-c3ccccc3)no2)CC1,?,-9%,7.1µM*,5%,?,i,6.1µM*,6.1µM*,-2%,5.4µM*
COc1ccc(C(=O)N2CC(=O)N(c3ccc(C)cc3)CC2C)c(OC)n1 (configuration not stated),-13%,?,-1%,-28%,-23%,i,.,.,.,.
COc1ccc(-c2noc(CC3CCN(C(=O)Cc4ccccc4Cl)CC3)n2)cc1,?,?,10µM*,?,?,i,17µM*,22µM*,1%,19µM*
COCc1ccc(C(=O)NCC2COc3cc(OC)ccc3C2)o1 (configuration not stated),-10%,-3%,2%,-17%,-4%,i,.,.,.,.
c1cn(-c2ccc(-c3nc(C4CCOC4)no3)cc2)cn1 (configuration not stated),-20%,-6%,-1%,10%,-4%,i,.,.,.,.
COC(=O)C1=C(C)N=C2SC=C(CC(=O)NCC3CCCO3)N2C1c1ccccc1OC (configuration not stated),?,7%,-1%,19%,?,i,.,.,.,.
CN1CCN(Cc2ccc(Nc3cnc4ccc(-c5ccccc5)nn34)cc2)CC1,?,-22%[87.6 µM],32µM*,9%[87.6 µM],25µM*,i,31µM*,31µM*,-4%[86.2 µM],22µM*
O=C(NCc1cccnc1)c1nc2sccn2c1-c1ccc(F)cc1,-15%,9%,.,15%,1%,.,.,.,.,.
C[S+](=O)([O-])NCCn1ccc2cc(OC3CCN(c4ncc(F)cn4)CC3)cnc21,?,-11%[87.6 µM],22µM*,3%[87.6 µM],?,i,20µM*,28µM*,-1%[86.2 µM],22µM*
Cc1ccccc1C(=O)N1CCC(N2CC3CCCN3C2=O)CC1 (configuration not stated),?,-21%[87.6 µM],14%[70.6 µM],9%[87.6 µM],-10%[172 µM],i,.,.,.,.
C[C@@H]1C(=O)O[C@H]2[C@H]1CC[C@@]1(C)Cc3sc(NC(=O)c4ccc(N(C)C)cc4)nc3[C@@H](C)[C@H]21,32µM*,0%,8.9µM*,17%,?,i,14µM*,?,-1%,11µM*
CCn1ncc(N2CCC(NC(=O)c3ccc(C)c(F)c3)CC2)cc1=O,3%,-17%,-1%,2%,i,i,.,.,.,.
COc1cc(OC)c(NC(=O)Cn2c(N(C)Cc3ccccc3)nc(C)cc2=O)cc1Cl,?,-17%,10µM*,?,22µM*,i,22µM*,22µM*,-2%,19µM*
CCOc1ccccc1C1NC(=O)N(CC(=O)Nc2ccc(C)c(Cl)c2)C2=C1C(=O)OC2 (configuration not stated),?,-6%,-22%,-28%,?,?,.,.,.,.
CCc1ccc(CNC(=O)C2CCN(c3cc(C(F)(F)F)ncn3)CC2)cc1,?,6%,14µM*,-8%,?,i,22µM*,17µM*,4%,14µM*
Cc1nn2c(c1-c1ccccc1OCc1ccccc1)N(C(=O)COc1ccccc1C(N)=O)CCC2,6.3µM*,-16%,7.1µM*,-17%,?,i,17µM*,11µM*,0%,0%
CC1=NS(=O)(=O)N(C)C=C1C(=O)OCc1nc(-c2cccc(Cl)c2)no1,-19%,1%,14µM*,-12%,?,i,22µM*,?,0%,?
COc1ccc(CN2CCc3nc(C(=O)Nc4ccc(Cl)cc4)oc3CC2)cc1OC,?,-14%,6.3µM*,-24%,?,i,9.7µM*,11µM*,0%,7.7µM*
O=S(=O)(c1ccccc1)N1CCCC(c2nc(CCOCC3CCCC3)no2)C1 (configuration not stated),-26%,8%,-22%,-15%,?,i,?,?,0%,?
Cc1ncsc1CN1CCC(N2C(=O)C(OCC3CC3)C23CCCCC3)CC1 (configuration not stated),-27%,-5%,-2%,-21%,?,i,.,.,.,.
